Source: PubChem
This is a sample that favours compounds with a hit; in the whole collection about 2.5% have one here.
AF4-AF9 inh: inhibitors of human MLL-AF4/AF9 interaction. P42568. AlphaScreen, biotin-AF4 peptide binding to FLAG-AF9. inhibition, % at 10 µM. 350,000 tested, 0.47% active;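 active = every replicate reaching a set inhibition limit, whatever the replicate mean, cut at about 25% in these data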;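 note: 0% = plate neutral control median and 100% = total signal loss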
NSD2 inh: NSD2 (human) methyltransferase inhibition. NSD2 peptide methylation, AlphaScreen, 120 min. inhibition, % at 12.5 µM. 310,000 tested, 0.54% active; in the data active = inhibition above about 50%
RAD52 inh: RAD52 (human) annealing inhibition; P43351; 360,000 tested, 0.46% active; recombinant RAD52 DNA annealing, FRET fluorescence; inhibition, % at 18.7 µM; AID 651710;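 active = every replicate showing at least 50% inhibition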
Casp6 inh: blocks human caspase-6 cleavage activity. purified caspase-6, Z-VEID-R110 cleavage fluorescence. inhibition, % at 12.5 µM. 350,000 tested, 0.53% active. AID 686996;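 active = mean inhibition across replicates at least about 35%, with every replicate also reaching that limit, limit read from the data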;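 note: 0% = median of neutral control wells and 100% = no fluorescence left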
Target sequence (P55212 24-179 limits assumed): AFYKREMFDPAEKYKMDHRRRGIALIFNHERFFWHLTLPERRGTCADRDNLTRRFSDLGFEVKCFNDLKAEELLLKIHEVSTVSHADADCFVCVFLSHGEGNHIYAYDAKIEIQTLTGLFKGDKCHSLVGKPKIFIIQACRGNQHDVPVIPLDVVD
Target sequence (P55212 194-293 limits assumed): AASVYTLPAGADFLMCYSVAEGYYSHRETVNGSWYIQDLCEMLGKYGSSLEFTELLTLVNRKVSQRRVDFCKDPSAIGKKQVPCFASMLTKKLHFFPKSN
rRNA inh HTS: inhibitors of bacterial rRNA selective over humanized ribosomes | E. coli WT GFP vs humanized-ribosome RFP mutants, fluorescence, 24 h; hits give low values; DMSO median 0, no signal -100 | GFP signal change (wild-type ribosome), % (no concentration beside the values) | 350,000 tested, 1.6% active;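 active = significant combined selectivity score with lowered wild-type GFP, culture density cut under 30%, mutant RFP and density less affected; inactive = any of these conditions unmet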
* hit, by the source's call; . = no result shown.

SMILES	AF4-AF9 inh	NSD2 inh	RAD52 inh	Casp6 inh	rRNA inh HTS
CC(C)CCOP(=O)(c1ccc(N(C)C)cc1)C(Nc1ccccc1)c1ccc(N(C)C)cc1 (centres undefined)	13.0	15.7	-25.7	-0.5	8.8
COCC#Cc1ccc([C@H]2[C@H]3CN(C(=O)CN(C)C)CCCCN3[C@H]2CO)cc1	-0.4	.	-19.5	1.5	6.9
CSc1ccccc1OCc1cc(C(=O)N[C@H]2CCCCNC2=O)no1	1.3	1.0	-18.9	-0.1	-18.9*
O=C(Nc1ccccc1)C1=C[C@@H](c2ccc3c(c2)Cc2ccccc2-3)C[C@@H](OCCCCO)O1	6.9	.	52.4*	2.1	.
COc1ccc(NC(=O)N2CCCCN3[C@@H](CO)[C@@H](c4ccc(-c5ccccc5F)cc4)[C@@H]3C2)cc1	3.0	.	64.6*	2.0	-54.8
O=C(/C=C/c1ccccc1)c1ccc2c(c1)OCO2	2.3	9.1	-22.9	-1.4	-24.4*
CC(=O)c1c(C)[nH]c(C(=O)COC(=O)c2cc(S(=O)(=O)N(C)c3ccccc3)ccc2Cl)c1C	-3.5	-4.4	-12.9	0.2	-27.8*
Cc1oc2c(c(=O)c1C)C(=O)CC(c1ccccc1)C2 (centres undefined)	.	0.1	.	.	.
O=C(NC(=S)NC1CCCC1)c1ccccc1	-24.0	2.8	-1.2	-1.7	-26.0*
O=C(C1CCCCC1)N1CC2(C1)[C@H](c1ccccc1)[C@@H](CO)N2Cc1ccccc1F	-17.1	.	-14.7	0.4	-9.0
C[C@H]1C(C(=O)N(C)C2CCCCC2)=Cc2c(n(-c3ccc(F)cc3)c(=O)n2CCCOc2ccccc2)C=C1c1ccccc1	83.6*	.	1.5	0.0	9.0
C[C@H](CO)N1C[C@H](C)[C@@H](CN(C)Cc2ccc(-c3ccccc3)cc2)Oc2ccc(NC(=O)Nc3cccc4ccccc34)cc2CC1=O	.	.	.	.	4.7
Oc1ccc(CN2CCN(c3ccccc3)CC2)c2cccnc12	.	.	-2.1	5.5	-17.2
Cc1ccc(NC(=O)C2=CC(c3cccs3)=NS(=O)(=O)N2C)cc1	2.1	.	-8.0	-2.2	-1.8
C=C(CCC(=O)c1ccccc1)C(=O)c1ccccc1	1.7	3.8	-0.5	61.0*	.
CCOC(=O)C1=C(COC(=O)c2cc([N+](=O)[O-])ccc2Cl)NC(=O)NC1C (centres undefined)	3.5	0.7	-8.7	-1.8	0.6
CC=Cc1ccc2n(c1=O)C[C@@H]1[C@@H](CO)[C@H](C(=O)NCc3ccccn3)[C@H]2N1CCC (mixture of isomers)	0.3	.	95.7*	-2.3	3.5
O=C(NNC(=O)c1cc(-c2cccnc2)nc2ccccc12)Nc1ccc(Cl)cc1	-0.9	-1.2	-21.2	9.7	-29.3*
COc1ccc(CN2C(=O)COc3ccccc32)cc1	-0.5	-1.2	-3.2	0.8	4.8
CO[C@H]1CN(C)C(=O)c2ccc(NC(=O)C3CCOCC3)cc2OC[C@H](C)N(Cc2nccs2)C[C@@H]1C	-0.2	.	-3.1	-0.2	2.3
O=C(O)CCC(=O)Nc1sc2c(c1C(=O)NCc1ccccc1)CCCC2	-1.1	0.1	-3.2	0.8	-4.7
Cc1ccc(CCNC(=O)C(C)n2nc(C)c3c(C)n(-c4ccccc4)nc3c2=O)cc1 (centres undefined)	0.6	-1.1	-2.9	0.0	1.3
COc1ccc(S(=O)(=O)Nc2ccc3c(c2)CC(=O)N([C@H](C)CO)C[C@@H](C)[C@@H](CN(C)S(=O)(=O)c2ccc(Cl)cc2)O3)cc1	1.7	.	5.1	1.4	-6.1
Cc1cccc(OCC(=O)NNC(=O)c2ccc3nc[nH]c3c2)c1	0.5	2.3	-6.8	40.7*	1.7
COc1ccccc1CNC(=O)C[C@H]1C[C@H]2c3cc(NC(=O)CC4CC4)ccc3O[C@H]2[C@@H](CO)O1	.	.	.	.	-2.1
SMILES	AF4-AF9 inh	NSD2 inh	RAD52 inh	Casp6 inh	rRNA inh HTS
CS(=O)(=O)c1sc(C#N)c2c1C(=O)CC(c1ccccc1)C2 (centres undefined)	.	.	0.7	5.0	-25.7*
CCCOCc1ccc(O)c2ncccc12	-2.9	-0.2	-2.6	2.0	-10.3
COc1ccc(CC2(CO)COc3ccccc3C2=O)cc1 (centres undefined)	-2.6	-2.0	-6.7	4.8	-28.5*
COc1cccc(Cl)c1NC(=O)N1CCN(c2ccnc3cc(Cl)ccc23)CC1	2.1	18.9	-16.5	-0.7	-31.7*
CCOc1ccc(-c2onc(C(F)(F)F)c2-c2cscn2)c(O)c1	2.8	0.7	2.4	1.0	-43.0*
C=CCn1c(O)c(C2=c3ccccc3=NC2=O)sc1=Nc1ccc(O)cc1	8.0	.	5.5	-2.4	-8.0*
